# Screening data (PubChem BioAssay)
# NADH coupling: blocks coupling enzymes of NAD/NADH assays; 65,000 compounds, 0.02% hits; IC50, µM (series often up to 10 µM), without a hit: at the highest dose inhibition; coupled PK/LDH NADH assays, four targets;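 active = single-dose screening hits from any of four coupled enzyme assays that gave an IC50 when retested across doses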;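 note: the DPM-DC format reads NADH fluorescence rather than 340 nm absorbance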
# Abs 340nm: compound absorbs light at 340 nm; compound absorbance at 340 nm, fold over control; fold change at 10 µM; 65,000 tested, under 10 active; AID 708;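 active = at 10 µM dose, initial 340 nm absorbance at least 2 fold that of control wells; inactive = change under 2 fold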;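 note: initial absorbance extrapolated from kinetic A340 decline of NADH oxidation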
# Spn MK inh: inhibitors of Streptococcus pneumoniae mevalonate kinase; purified MK, PK/LDH-coupled NADH absorbance 340 nm; AID 555; inhibition, % at 10 µM; 65,000 compounds, 0.48% hits;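 active = ranked among the strongest by inhibition in the single 10 µM screen, a fixed top-ranked set picked for dose follow-up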
# DPM-DC inhibit: inhibitors of Streptococcus pneumoniae diphosphomevalonate decarboxylase. 65,000 compounds, 0.49% hits. purified DPM-DC, PK/LDH coupled NADH fluorescence. calls only at 10 µM;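 active = the 320 compounds with the highest percent inhibition in the single-dose primary screen, excluding strongly autofluorescent ones, cut at about 32% in these data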;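 note: kinetic rate of NADH fluorescence loss reporting ADP formed by the decarboxylase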
# Spn PMK inh: blocks S. pneumoniae phosphomevalonate kinase. purified PMK, PK/LDH-coupled NADH absorbance 340 nm. inhibition, % at 10 µM. 65,000 compounds, 0.49% hits. AID 539;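 active = top-ranked compounds by inhibition in the single 10 µM screen, taking a fixed number of the strongest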;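 note: 0% = full reaction with DMSO carrier and 100% = background rate without enzyme reaction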
# Fluor 339 460: intrinsic fluorescence of library compounds, ex339/em460 – biochemical, MLSMR library, data from DPM-DC assay, artefact control, profiling panel. fluorescence fold increase at 10 µM. 65,000 compounds, 5.5% hits. compound autofluorescence, ex339/em460 nm, NADH buffer; stronger effect = higher value; 1 = no-compound wells, NADH background;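 active = at 10 µM, mean starting fluorescence two-fold or more over control wells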;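 note: signal is the first read of a kinetic run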
# Active calls of the source: *; i = inactive; . = no result shown; + = active, no number. Sampled rows, rich in hits. Any-hit rate of the full collection: about 6.3%.
SMILES,NADH coupling,Abs 340nm,Spn MK inh,DPM-DC inhibit,Spn PMK inh,Fluor 339 460
COc1ccccc1-c1c(C)nn2c(C)cc(C)nc12,5%,1,9,i,7,1.1
O=c1oc2ccccc2c(N2CCCCC2)c1CN1CCCCC1,2%,1,14,i,5,1
COc1ccccc1C(=O)N1CCN(c2ccccn2)CC1,2%,1.1,0,i,5,1.2
COc1cc(NC(=O)c2cccs2)c(C(=O)OCC(=O)NCc2ccco2)cc1OC,17%,1.1,5,+,13,1.4
COc1ccc2[nH]c(=O)c(CN(C(=O)c3ccccn3)C3CCCCC3)cc2c1,13%,1,5,i,10,2.9*
COCCn1c(N)c(C(=O)Nc2sc3c(c2C(=O)OC)CCCC3)c2nc3ccccc3nc21,2%,1.1,0,i,10,1.1
O=C1C(=O)N(CCCN2CCOCC2)C(c2cccs2)/C1=C(/O)c1ccc2c(c1)OCO2 (stereo not given),2%,1.1,7,i,0,1.1
CCCn1c(C)nc2c(c1=O)c1nc3ccccc3nc1n2CCC1=CCCCC1,5%,1.1,10,.,0,3.8*
c1cncc(-c2nc(Oc3ccc(-c4nnco4)cc3)c3c4c(sc3n2)CCCC4)c1,6%,1,0,.,12,2.1*
O=C(CSc1ncnc2c1oc1ccccc12)Nc1ccccc1C(F)(F)F,1%,0.99,2,i,3,1
CCCC(=O)Nc1ccc2oc(-c3ccc(OC)c(Br)c3)nc2c1,9%,1,7,.,11,3.7*
CCS(=O)(=O)N1CCN(Cc2ccccc2OC)CC1,9%,1,2,i,18,1.1
CCOc1cc(CN2CCN(c3ccc(C(C)=O)cc3)CC2)ccc1OC,15%,1.2,44*,i,0,1.1
O=C(Nc1ccc(N2CCCCC2)cc1)c1cccnc1,17%,1.1,2,+,8,1.1
Cc1nn(-c2ccc(F)cc2F)c2c1-c1nc(N3CCCC3)ncc1CC2,6%,1,0,.,11,5.1*
COCCN1CC(O)=C(c2nc3ccccc3c(=O)[nH]2)C1=N,4%,1.1,8,.,0,3.7*
O=C(CSc1ccc2nnc(-c3cccnc3)n2n1)NCC1CCCO1 (stereo not given),7%,1.1,5,i,0,1.9
COC(=O)C1=C(C)NC2=C(C(=O)CCC2)C1c1ccsc1 (stereo not given),6%,1.1,2,i,0,1.9
Cc1cc(OCc2nn[nH]n2)c2c(C)c(Cc3ccccc3)c(=O)oc2c1,10%,1.1,7,.,12,3.9*
Nc1c(S(=O)(=O)c2ccccc2)c2nc3ccccc3nc2n1Cc1ccco1,8%,1.1,8,.,7,2.2*
CCOc1ccc(C2Oc3nc(SC)nnc3-c3ccccc3N2C(C)=O)cc1OC (stereo not given),7%,1.1,9,i,12,1.1
c1ccc(-c2nc(NC3CC3)nc(-n3ccnc3)n2)cc1,6%,0.99,0,i,17,1.1
COc1ccccc1-c1cc(C(F)(F)F)nc(S(=O)(=O)CCCC(=O)N2CCCCC2C)n1 (stereo not given),9%,1,5,.,12,3.4*
O=C(O)c1cc(-c2ccco2)nc2ccc(Br)cc12,14%,1.1,5,i,16,2.6*
Cc1sc(NC(=O)CSc2nnc(-c3ccc(F)cc3)o2)c(C#N)c1C,8%,1.1,16,i,7,1.1
SMILES,NADH coupling,Abs 340nm,Spn MK inh,DPM-DC inhibit,Spn PMK inh,Fluor 339 460
Cc1ccc(-c2csc3n[nH]c(=S)n23)cc1,31%,1,88*,i,2,1
COc1cc2cc(CN(CCO)S(=O)(=O)c3ccccc3Cl)c(=O)[nH]c2cc1OC,15%,1,8,i,6,3.1*
CC(C)(C)OC(=O)N1CCC[C@H]1c1nnc(SCc2ccccc2F)o1,5%,1,8,i,8,1.1
COCCCNC(CC(=O)Nc1ccc(N(C)C)cc1)C(=O)O (stereo not given),8%,1,0,i,15,1
CCc1cc(=O)oc2cc(C)c(CN3CCCC3)c(O)c12,1%,1,0,i,4,1.1
O=C(NCc1ccc2c(c1)OCO2)C1CC(=O)N(c2ccc(O)cc2)C1 (stereo not given),7%,1,7,i,11,1.1
c1ccc(-c2nc3nonc3c3nc4ccccc4n23)cc1,9%,1,i,+,4,2.3*
Cc1cccc(C2Nc3ccccc3C(=O)N2CCc2ccccc2)n1 (stereo not given),7%,1,7,.,7,2.2*
O=C(Cn1cnc2ccccc21)OCC(=O)N1CCc2ccccc2C1,6%,1,8,i,9,1.2
Cc1cc(NC(=O)c2cc(-c3cccnc3)nc3c(C)c(C)ccc23)no1,3%,1.1,3,i,5,2.9*
COCCn1cc(C(=O)NCc2cccs2)c2c3ccccc3n(C)c2c1=O,15%,1,11,i,15,3.5*
CCOc1ccc(-n2c(=O)c3c(C)c(C)sc3n(CC(=O)NCc3ccco3)c2=O)cc1,7%,1,6,i,16,1.1
CC(C)Oc1ccc(C2/C(=C(/O)c3ccc(F)cc3)C(=O)C(=O)N2CCCN(C)C)cc1 (stereo not given),9%,1,17,i,8,1
COc1ccc(NS(=O)(=O)c2ccc3c(c2)CCC(=O)N3)c(OC)c1,5%,1,0,i,14,1.1
C=CCNS(=O)(=O)c1ccc2nsnc2c1,3%,0.99,0,i,0,1
COC(=O)c1cc2c(=O)n3cccc(C)c3nc2n(Cc2cccnc2)c1=N,3%,1,5,.,0,2.3*
O=c1cc(-c2ccc3c(c2)OCO3)oc2ccccc12,4%,1.2,0,.,8,3.6*
COc1ccc2nc(Nc3nc(C)c(C(C)=O)s3)sc2c1,7%,1,9,i,11,2*
CCOC(=O)C1CCN(C(=O)CNS(=O)(=O)c2cccs2)CC1,2%,1,7,i,0,1.1
